High-throughput results: PubChem BioAssay, National Center for Advancing Translational Sciences (NCATS)
The list is not random: actives were taken first. Their share in the collection is about 3.1%.
DRD3 agonist: agonists of human D3 dopamine receptor; P35462; D3R DiscoveRx beta-arrestin cells, luminescence, 90 min; max activation, %; hit rate 0.58% among 410,000; AID 652048; in the data active = max activation above about 30%
Target sequence (P35462 whole entry, looked up): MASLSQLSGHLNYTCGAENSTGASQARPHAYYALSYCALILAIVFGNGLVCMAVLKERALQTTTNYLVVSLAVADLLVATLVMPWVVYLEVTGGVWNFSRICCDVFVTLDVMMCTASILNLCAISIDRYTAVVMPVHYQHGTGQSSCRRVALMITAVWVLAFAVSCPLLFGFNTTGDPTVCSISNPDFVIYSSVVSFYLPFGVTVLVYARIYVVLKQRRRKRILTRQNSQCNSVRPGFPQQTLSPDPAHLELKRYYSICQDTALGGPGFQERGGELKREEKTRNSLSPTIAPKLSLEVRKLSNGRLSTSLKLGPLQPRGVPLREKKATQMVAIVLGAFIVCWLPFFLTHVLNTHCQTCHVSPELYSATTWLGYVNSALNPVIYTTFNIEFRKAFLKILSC
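Agonist mode: compounds and dopamine controls were applied to plated cells for 90 min at 37 degrees C after an overnight attachment at 1500 cells/well. Luminescent read-out followed 30 - 60 minutes at room temperature with DiscoveRx detection reagent.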
D3 antag: D3 dopamine receptor (human) antagonism. D3R cells, DiscoveRx beta-arrestin luminescence, antagonist mode; hits give low values. AID 652054. max response, negative = inhibition, %. hit rate 2.5% among 360,000; in the data active = max response below about -50%; inconclusive = no clear call, values can overlap the other calls
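Cells plated overnight at 1500 cells/well, then exposed to library compounds with dopamine controls for 90 minutes at 37 degrees C. DiscoveRx reagent added for 30–60 minutes at room temperature; luminescence read, quantitative HTS format.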
RGS4 inh: inhibitors of human regulator of G protein signaling 4 | P49798 | Transcreener GDP fluorescence polarization, RGS4-accelerated GTP hydrolysis | Potency, µM (highest dose often 114 µM), hits mostly inhibitors | hit rate 0.039% among 390,000 | AID 504845; active = well fitted inhibition curve with a large enough effect; inconclusive = small, poorly fitted or top-dose-only effect; inactive = no such curve, though single readings can be large or run the other way; also: nearly all actives have a fitted effect of over 75% in size
Target sequence (P49798 whole entry, looked up): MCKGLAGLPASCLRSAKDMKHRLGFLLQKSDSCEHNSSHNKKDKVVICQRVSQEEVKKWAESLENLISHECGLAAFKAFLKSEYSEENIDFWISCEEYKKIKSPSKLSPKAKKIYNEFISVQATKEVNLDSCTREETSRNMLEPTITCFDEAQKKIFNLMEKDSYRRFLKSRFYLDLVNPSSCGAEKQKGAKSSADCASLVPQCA
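MLSMR compounds (23 nl, pin-transferred) preincubated 10 min at room temperature with a 500nM (2x) first reagent, then RGS4 at 900nM (2x) plus Transcreener GDP mix added; fluorescence polarization (620/688 nm) read before and after 90 min at 30 °C.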
uPA surface inh: inhibitors of cell surface uPA generation; cell surface uPA generation assay, qHTS; hit rate 0.31% among 330,000; Potency, µM (highest dose often 38.3 µM), most hits filed as inhibitors; active = well fitted inhibition curve with a large enough effect; inconclusive = small, poorly fitted or top-dose-only effect; inactive = no such curve, though single readings can be large or run the other way; tested in mouse RAW 264.7 cells; also: nearly all actives have a fitted effect of over 55% in size
A number is an active result; 0 = inactive; ? = inconclusive; - = not tested or not shown; [ ] = another dose, or the depositor's remark.

SMILES	DRD3 agonist	D3 antag	RGS4 inh	uPA surface inh
COc1ccc(-n2c(SCC(=O)Nc3cccc(C)c3C)nc3c([nH]c4ccccc43)c2=O)cc1	0	-	0	-
Cc1c(Cl)cccc1N=Cc1ccc([N+](=O)[O-])s1	0	-50.8	0	-
Cc1cc(Cl)c(OCCCCN2CCOCC2)c(Br)c1	0	0	0	0
Clc1cnc(N/N=C/c2cccs2)c(Cl)c1	0	0	0	0
Cc1cccc(N2C(=O)CS/C2=N\NC(=O)c2ccc(Br)cc2)c1C	0	-79	0	0
COc1cc2c(cc1OC)C(COc1ccccc1OC)N(C(=O)c1ccc(S(=O)(=O)N3CCCC3)cc1)CC2 (configuration not stated)	0	-	0	-
Cc1cc(NS(=O)(=O)c2ccccc2)c([N+](=O)[O-])cc1C	0	-52	0	0
O=C(CSc1ccc2nnc(-c3ccncc3)n2n1)Nc1ccc2c(c1)OCCO2	0	-59	0	0
O=C1CCCCC(=O)[C@H](O)C[C@H](COCc2ccccc2)O1	91	0	-	-
NC(=O)COCCN1CCN(C(c2ccccc2)c2ccc(Cl)cc2)CC1 (configuration not stated)	0	-	-	-
CCn1c(CN2CCN(C)CC2)nc2cc(NC(=O)c3cc(OC)c(OC)c(OC)c3)ccc21	0	-	0	-
Cc1cc(NC(=O)C2CCCC2)n(-c2nc3ccccc3[nH]2)n1	33.5	?	0	-
COc1cccc(CNc2nc3cc(-c4ccccc4)sc3c(=O)n2C)c1	0	0	-	-
O=C(COc1ccc(Cl)cc1Cl)Nc1ccc(CN2CCOCC2)cc1	0	0	0	0
O=C(CCN1CCN(c2ccccc2)CC1)NNC(=O)c1ccccc1	0	-54	-	-
Cc1cc(Cl)cc(C)c1OCCCCN1CCOCC1	0	-58	0	-
Cc1cc(C)n(-c2nc(SCC(=O)O)c3c4c(sc3n2)COC(C)(C)C4)n1	0	0	0	0
CC1CCCN(CCCOc2ccccc2-c2ccccc2)C1 (configuration not stated)	0	-67	0	0
COC(=O)c1ccc(OCC2c3cc(OC)c(OC)cc3CCN2C(=O)Cc2ccc(OC)cc2)cc1 (configuration not stated)	0	-	0	-
CC1CCc2c(sc(NC(=O)c3cc(-c4cccc(Cl)c4)on3)c2C(N)=O)C1 (configuration not stated)	0	-	0	-
N[C@@H](C(=O)N[C@@H]1C(=O)N2C(C(=O)O)=C(CSc3cn[nH]n3)CS[C@H]12)c1ccc(O)cc1	0	-	-	-
COc1ccc(/C=N/OCC(=O)Nn2c(C)nc3ccccc3c2=O)cc1	33	0	0	0
CC(C)(C)c1nn(-c2ccccc2)c2[nH]c(=O)c(CNc3ccc4c(c3)OCCO4)cc12	0	-75	0	0
Cc1ccccc1C1C(C#N)=C2N=C(N)c3c(sc4c3CCCCC4)N2C2=C1C(=O)CC(C)(C)C2 (configuration not stated)	0	-60.8	0	0
CC(=O)n1cc([C@@H]2C=C(C(=O)N3CCN(Cc4ccccc4)CC3)O[C@H](OCc3ccc(CO)cc3)C2)c2ccccc21	0	-61	0	?
SMILES	DRD3 agonist	D3 antag	RGS4 inh	uPA surface inh
COC(=O)c1ccc(NC(=O)CCn2cccn2)cc1	0	-	0	-
O=C(CCN1CCN(c2ccccc2)CC1)Nc1ccc(OCc2ccccc2)cc1	35	0	0	0
CCC(C)(C)c1ccc(OCCCC[n+]2ccccc2)c(C(C)(C)CC)c1	0	0	0	11µM
Cc1ccc2nc(Cl)c3nnnn3c2c1	0	-109	0	0
Cc1cc(C)c2c(-n3cccc3)c(C(=O)NCc3cccc(F)c3)sc2n1	0	-	0	-
C=CCSc1nnc(NC(=O)COc2ccc3ccccc3c2)s1	0	-66	0	0
COc1ccc([N+](=O)[O-])cc1NC(=S)NC(NC(=O)Cc1ccc(OC)c(OC)c1)C(Cl)(Cl)Cl (configuration not stated)	0	-93	0	0
CCOc1ccc(N2CC(c3nc4ccccc4n3Cc3cccc(Cl)c3)CC2=O)cc1 (configuration not stated)	0	-	0	-
CN(C)CCN(Cc1ccco1)C(=O)c1cc2c(s1)-c1ccccc1OC2	0	-	0	-
COc1ccc(Cc2nnc(NCCO)[nH]c2=O)cc1OC	0	0	0	0
CC(=O)c1ccccc1OCCCCN1CCCCC1	0	-77	0	0
Cc1oc(-c2ccccc2F)nc1CN1CCC(C(=O)NC2CC2)CC1	0	0	0	0
Oc1cccc(Nc2nc(-c3ccccc3Cl)nc3ccccc23)c1	0	0	0	0
CCCN(CCC)S(=O)(=O)c1ccc(C(=O)N2CCn3c4c(c5cc(C)ccc53)CCCC42)cc1 (configuration not stated)	0	-	0	-
CCCC(=O)NC1CC(=O)N(c2ccc3c(c2)OCCO3)C1 (configuration not stated)	0	-	0	-
CCN1/C(=C/c2cc[n+](CCCS(=O)(=O)[O-])c3ccccc23)Sc2ccccc21	0	0	0	0
COc1ccc(CNC(=O)COC(=O)Cc2ccc(Cl)cc2Cl)cc1	0	-80	0	0
COc1ccc(C(C)(NC(C)=O)c2nc(-c3cncnc3)cs2)cc1 (configuration not stated)	0	0	-	-
CCN1CCN(Cc2ccc(NC(=O)c3cc(NC(=O)C(=O)c4c[nH]c5ccccc45)cc(OC)c3)cc2C(F)(F)F)CC1	0	-54	0	?
CN(Cc1ccccc1)C1CCCN(C(=O)c2ccc(Cl)s2)C1 (configuration not stated)	0	-82	0	0
CCCNC(=O)CSc1nc2ccccc2nc1Cc1ccc(Cl)cc1	0	-	0	-
CCOC(=O)CSc1nc2c(sc(=S)n2-c2ccc(CC)cc2)c(=O)[nH]1	0	0	?	0
Cc1ccc(-c2[nH]c3cc(C(=O)NCCCn4ccnc4)ccc3c(=O)c2O)cc1	0	-64	0	0
O=C(CCc1ccccc1)N[C@@H]1c2ccccc2CC[C@@H]1OCc1ccccc1	0	0	0	0
O=c1cc(CN2CCN(Cc3ccccc3)CC2)c2cc3c(cc2o1)CCC3	0	-62	0	0
SMILES	DRD3 agonist	D3 antag	RGS4 inh	uPA surface inh
Cc1ccc(C)c(OCCC(=O)OCC(=O)N2CCN(S(=O)(=O)c3ccc(Cl)cc3)CC2)c1	0	0	0	10µM
COc1cccc(NC(=O)C2CCC(CNS(=O)(=O)c3ccc4c(c3)CCCC(=O)N4)CC2)c1 (configuration not stated)	0	-	0	-
Cc1ccc(Cc2c(-c3ccc(F)cc3)nc3cc(C)ccn23)cc1	0	-68	-	-
O=S(=O)(O)c1cc(O)c2c(O)c(N=Nc3cc(Cl)ccc3O)c(S(=O)(=O)O)cc2c1	0	-61.5	0	0
CCCn1c(/C=N/Nc2nc3ccccc3[nH]2)nc2ccccc21	0	0	0	0
CCCS(=O)(=O)NC(=O)C1(C)CCN(C(=O)COc2ccc(Cl)cc2Cl)C1 (configuration not stated)	76	0	-	-
CCCCc1cc(=O)oc2cc(OC(C)C(=O)NCC3CCC(C(=O)O)CC3)c(Cl)cc12 (configuration not stated)	0	-58	0	0
O=S(O)CO	0	-	-	-
CCCCCCCCNCCS(=O)(=O)NCc1ccccc1OC	0	-60	0	0
